Experimental data: PubChem BioAssay
Activity calls are given as the source filed them.

Tests used:
[1] = E. coli DRC41 culture turbidity changes, primary screen, E. coli filamentation inducer project, strain DRC41, OD650, 48 h (AID 1152);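 further: E. coli MC1000 strain DRC41 lacking acrAB efflux pump and sulA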; settings: E. coli DRC41 (acrAB sulA), higher = more signal, called active from +8 up or from −8 down
[2] = small-molecule binders of probe aLefty1, primary screen, biochemical, small-molecule microarray, 635/667 nm fluorescence (AID 1153); settings: higher = more signal;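 further: score merges spot fluorescence with signal-to-noise ratio from the scanned slide images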
[3] = PSAC antagonists in infected red cells, primary screen, cell-based, P. falciparum Indochina, OD700, 1 h (AID 1154); settings: P. falciparum Indochina infected RBC osmotic lysis, higher = more signal, called active from +8 up or from −8 down
[4] = PSAC antagonists in infected red cells, primary screen, cell-based, P. falciparum Indochina, OD700, 2 h (AID 1155);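 further: lysis reports solute entry through the parasite surface anion channel PSAC; channel blockers reduce lysis of infected cells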; settings: P. falciparum Indochina infected erythrocytes, osmotic lysis OD700; higher = more signal, called active from +8 up or from −8 down
[5] = osmotic lysis modulators in infected erythrocytes, primary screen, PSAC antagonist project, cell-based, P. falciparum Indochina, OD700, 3 h (AID 1156); settings: higher = more signal, called active from +8 up or from −8 down
[6] = PSAC antagonists in infected red cells, primary screen, cell-based, P. falciparum Indochina, OD700, 18 h (AID 1157); settings: P. falciparum Indochina infected erythrocytes, osmotic lysis OD700, 18 h; higher = more signal, called active from +8 up or from −8 down
[7] = modulators of S6 phosphorylation in cells, primary screen, cell-based, A549, cytoblot, luminescence, serum-stimulated (AID 1158); settings: A549 phospho-S6 cytoblot, 5 h, higher = more signal;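 further: serum-stimulated A549 lung adenocarcinoma cells; signal is phosphorylated S6 detected by cytoblot immunostaining with HRP secondary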
[8] = target: NADPH oxidase 2 (Homo sapiens) (UniProt P04839); experiment: NOX2-dependent H2O2 signal modulators, primary screen, NOX inhibitor project, cell-based, HEK293-NOX2, PMA-stimulated, Amplex Red fluorescence (AID 1159); settings: 45 min, higher = more signal, called active from +8 up or from −8 down; further: test concentration not given here
Sequence of NADPH oxidase 2 (Homo sapiens) (P04839 whole entry, looked up): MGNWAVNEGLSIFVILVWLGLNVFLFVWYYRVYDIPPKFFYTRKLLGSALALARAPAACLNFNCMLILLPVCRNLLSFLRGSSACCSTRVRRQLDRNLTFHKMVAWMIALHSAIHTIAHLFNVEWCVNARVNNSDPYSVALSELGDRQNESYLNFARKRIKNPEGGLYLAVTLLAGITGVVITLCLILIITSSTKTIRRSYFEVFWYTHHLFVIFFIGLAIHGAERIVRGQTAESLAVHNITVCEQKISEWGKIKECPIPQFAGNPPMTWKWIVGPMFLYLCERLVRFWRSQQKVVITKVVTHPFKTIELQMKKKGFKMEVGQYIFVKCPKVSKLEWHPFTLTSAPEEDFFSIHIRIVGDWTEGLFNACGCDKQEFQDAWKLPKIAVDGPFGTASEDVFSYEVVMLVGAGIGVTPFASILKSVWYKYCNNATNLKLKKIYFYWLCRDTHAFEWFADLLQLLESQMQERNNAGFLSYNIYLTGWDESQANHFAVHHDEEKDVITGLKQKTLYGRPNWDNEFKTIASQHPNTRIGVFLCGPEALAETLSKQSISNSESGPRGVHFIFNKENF

[9] = target: NADPH oxidase 4 (Homo sapiens) (UniProt Q9NPH5); experiment: NOX4-dependent H2O2 signal modulators, primary screen, NOX inhibitor project, cell-based, HEK293-NOX4, tetracycline-induced, Amplex Red fluorescence (AID 1160); settings: 45 min, higher = more signal, called active from +8 up or from −8 down
Sequence of NADPH oxidase 4 (Homo sapiens) (Q9NPH5 whole entry, looked up): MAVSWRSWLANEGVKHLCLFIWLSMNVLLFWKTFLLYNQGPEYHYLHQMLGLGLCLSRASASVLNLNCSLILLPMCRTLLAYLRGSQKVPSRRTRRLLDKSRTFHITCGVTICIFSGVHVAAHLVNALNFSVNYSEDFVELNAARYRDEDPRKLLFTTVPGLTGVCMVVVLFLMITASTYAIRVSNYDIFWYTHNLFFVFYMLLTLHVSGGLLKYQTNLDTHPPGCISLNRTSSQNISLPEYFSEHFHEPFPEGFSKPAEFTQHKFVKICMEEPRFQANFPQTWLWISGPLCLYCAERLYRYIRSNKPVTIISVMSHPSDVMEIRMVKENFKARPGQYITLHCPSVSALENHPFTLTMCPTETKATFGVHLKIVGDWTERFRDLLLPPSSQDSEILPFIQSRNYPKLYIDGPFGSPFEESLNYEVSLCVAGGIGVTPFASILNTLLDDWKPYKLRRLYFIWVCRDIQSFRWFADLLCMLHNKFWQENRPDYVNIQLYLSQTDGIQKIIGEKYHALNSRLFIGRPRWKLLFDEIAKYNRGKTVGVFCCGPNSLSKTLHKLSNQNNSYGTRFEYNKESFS

[10] = target: NADPH oxidase 5 (Homo sapiens) (UniProt Q96PH1); experiment: NOX5-dependent H2O2 signal modulators, primary screen, NOX inhibitor project, cell-based, HEK293-NOX5, Amplex Red fluorescence (AID 1161); settings: HEK293-NOX5, ionomycin, 45 min, higher = more signal
Sequence of NADPH oxidase 5 (Homo sapiens) (Q96PH1 whole entry, looked up): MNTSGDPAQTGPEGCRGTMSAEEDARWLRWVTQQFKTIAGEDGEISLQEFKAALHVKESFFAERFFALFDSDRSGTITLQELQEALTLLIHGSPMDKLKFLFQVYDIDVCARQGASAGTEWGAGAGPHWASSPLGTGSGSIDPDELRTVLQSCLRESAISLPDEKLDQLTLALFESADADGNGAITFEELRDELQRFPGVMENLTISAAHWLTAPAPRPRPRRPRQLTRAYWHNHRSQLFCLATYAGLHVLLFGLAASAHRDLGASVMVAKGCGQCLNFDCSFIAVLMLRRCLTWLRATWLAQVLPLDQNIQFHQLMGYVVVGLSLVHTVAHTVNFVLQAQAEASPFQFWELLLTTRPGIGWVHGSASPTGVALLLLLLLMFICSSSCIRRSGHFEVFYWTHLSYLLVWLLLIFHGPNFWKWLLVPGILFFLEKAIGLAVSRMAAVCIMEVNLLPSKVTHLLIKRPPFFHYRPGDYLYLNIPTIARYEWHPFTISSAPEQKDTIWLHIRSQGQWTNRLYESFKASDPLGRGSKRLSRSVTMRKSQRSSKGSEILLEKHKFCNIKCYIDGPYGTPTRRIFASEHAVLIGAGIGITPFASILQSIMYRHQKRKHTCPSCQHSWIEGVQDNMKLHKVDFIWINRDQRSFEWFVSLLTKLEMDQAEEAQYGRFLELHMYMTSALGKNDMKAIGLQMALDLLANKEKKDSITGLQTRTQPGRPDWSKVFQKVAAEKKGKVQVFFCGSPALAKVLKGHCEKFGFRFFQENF

[11] = A549 cell viability effects, profiling panel, calcein-AM fluorescence, 48 h, basal (AID 1162); settings: higher = more signal; further: test concentration not given here
[12] = adipocyte viability effects, profiling panel, cell-based, 3T3-L1 adipocytes, calcein-AM fluorescence, 48 h, basal (AID 1163); settings: 3T3-L1 adipocytes viability, higher = more signal; further: test concentration not given here
[13] = HepG2 cell viability effects, profiling panel, calcein-AM fluorescence, 48 h, basal (AID 1164); settings: higher = more signal; further: test concentration not given here
[14] = MM1S cell viability effects, profiling panel, calcein-AM fluorescence, 48 h, basal (AID 1165); settings: higher = more signal;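 further: viability of MM1S multiple myeloma cells under basal unstimulated conditions; test concentration not given here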
[15] = basal RPMI8226 viability, no added stimulus, profiling panel, cell-based, calcein-AM fluorescence, 48 h, PK04 Diversity Set (AID 1166); settings: RPMI8226 myeloma viability, higher = more signal;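 further: cells grown under basal conditions without added stimulus; test concentration not given here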
[16] = basal HepG2 mitochondrial membrane potential changes, profiling panel, cell-based, JC-1 fluorescence, 24 h, 100 nL compound (AID 1167); settings: higher = more signal; further: test concentration not given here
[17] = basal 3T3-L1 adipocyte mitochondrial potential changes, profiling panel, cell-based, JC-1 fluorescence, 3T3-L1 adipocytes, 24 h, 100 nL compound (AID 1168); settings: JC-1 mitochondrial fluorescence, higher = more signal, called active from +8 up or from −8 down; further: test concentration not given here
[18] = basal RPMI8226 mitochondrial membrane potential changes, profiling panel, cell-based, JC-1 fluorescence, 24 h, 100 nL compound (AID 1169); settings: RPMI8226 myeloma, JC-1 mitochondrial potential fluorescence, higher = more signal; further: test concentration not given here
[19] = basal MM1S mitochondrial membrane potential changes, profiling panel, cell-based, JC-1 fluorescence, 24 h, 100 nL compound (AID 1170); settings: higher = more signal; further: test concentration not given here
[20] = A549 lung cancer cell viability effects, profiling panel, resazurin fluorescence, 24 h, PK04 Diversity Set (AID 1171); settings: higher = more signal, called active from +8 up or from −8 down; further: test concentration not given here

| SMILES | z-score [1] | composite z-score [2] | z-score [3] | z-score [4] | z-score [5] | z-score [6] | z-score [7] | z-score [8] | z-score [9] | z-score [10] | z-score [11] | z-score [12] | z-score [13] | z-score [14] | z-score [15] | z-score [16] | z-score [17] | z-score [18] | z-score [19] | z-score [20] |
| --- | --- | --- | --- | --- | --- | --- | --- | --- | --- | --- | --- | --- | --- | --- | --- | --- | --- | --- | --- | --- |
| COC(=O)[C@@]1(Cc2ccc(OC)cc2)[C@H]2c3cc(C(=O)N(C)C)n(CCN4CNCC4=O)c3C[C@H]2CN1C(=O)c1ccccc1 | -1.1 (inactive) | 0.249 | 0.143 (inactive) | -0.954 (inactive) | -0.163 (inactive) | -2.05 (inactive) | 0.963 | 0.821 (inactive) | 2.29 (inactive) | 0.453 | -0.663 | -0.261 | -0.254 | 0.316 | 0.177 | -0.812 | 0.489 (inactive) | -0.111 | -1.28 | 0.367 (inactive) |
| CCCC[C@@H]1C[C@H]1[C@@H](NC(=O)c1ccco1)c1ccc(C(=O)OC)cc1 | -2.59 (inactive) | -0.214 | 1.59 (inactive) | 0.501 (inactive) | 0.394 (inactive) | 0.323 (inactive) | -0.0467 | -1.55 (inactive) | -1.96 (inactive) | 1.82 | -1.06 | -1.16 | -0.998 | -1.77 | -2.42 | -2.68 | -2.2 (inactive) | -0.705 | -1.19 | -0.136 (inactive) |
| CC(=O)NCCCC[C@@H]1NC(=O)[C@@H]2C[C@H](C(=O)NCCCCN(C)C)[C@H](c3cccc(OCCO)c3)N2C1=O | 0.522 (inactive) | -0.243 | 0.628 (inactive) | 0.0655 (inactive) | -0.0825 (inactive) | 0.105 (inactive) | -0.326 | -0.0869 (inactive) | -0.115 (inactive) | -0.205 | 0.0857 | -0.749 | -0.506 | -0.589 | -0.486 | -0.085 | -0.24 (inactive) | -0.569 | -0.436 | 0.604 (inactive) |
| C=CCC(OC(C)=O)[C@@H]1[C@@H](N(Cc2ccc(-c3cccc(C(F)(F)F)c3)o2)C(=O)Cc2ccc(F)cc2)c2cc(OCCCO)ccc2N1C(=O)Cc1ccc(OC)cc1 (stereo not given in full) | 0.29 (inactive) | -0.191 | 2.58 (inactive) | -0.307 (inactive) | -0.876 (inactive) | -0.668 (inactive) | 0.317 | -2.17 (inactive) | 0.269 (inactive) | -0.0149 | 1.31 | 1.16 | 0.892 | -0.394 | 0.274 | 2.87 | 0.649 (inactive) | -0.386 | -0.195 | 0.555 (inactive) |
| CN(C)CCCNC(=O)[C@@]1(c2ccc([N+](=O)[O-])cc2)CC(=O)N(C2CCCCC2)[C@@H]1c1ccc(CO)cc1I | -2.09 (inactive) | 0.0824 | 14.8 (active) | 1.44 (inactive) | -2.81 (inactive) | 0.037 (inactive) | -1.78 | -8.16 (active) | -2.52 (inactive) | 0.205 | -4.33 | 0.184 | -5.13 | -3.86 | -4.36 | -3.14 | 0.499 (inactive) | -0.952 | -2.31 | -6.55 (inactive) |
| COCCCN1C(=O)[C@@]2(c3ccc([N+](=O)[O-])cc3)CC(=O)N(C3CCCCC3)[C@@H]2c2ccc(CO)cc21 | -0.0972 (inactive) | -0.35 | -0.141 (inactive) | -0.063 (inactive) | -0.382 (inactive) | 0.0583 (inactive) | -0.495 | -2.14 (inactive) | -1.3 (inactive) | -0.379 | -0.794 | -1.03 | 0.14 | 0.819 | -1.23 | -0.393 | 0.939 (inactive) | -0.739 | -0.847 | -1.18 (inactive) |
| CN(C)C(=O)[C@@]1(Cc2ccccc2)N=C(c2ccc(OCCCO)cc2)O[C@H]1c1ccccc1N=[N+]=[N-] | 0.89 (inactive) | 0.737 | 30.4 (active) | 27.4 (active) | 2.05 (inactive) | 7.06 (inactive) | 1.33 | -1.93 (inactive) | 0.891 (inactive) | -1.22 | -1.45 | 1.22 | -1.84 | -2.53 | -3.91 | 1.48 | 1.17 (inactive) | -0.981 | -2.53 | -1.63 (inactive) |
| COCC(=C=CC[C@@H](O)c1ccccc1OCCO)C[C@@H](O)c1cc(Cl)cc(Cl)c1O | -0.397 (inactive) | 0.086 | 20.5 (active) | 4.9 (inactive) | 0.392 (inactive) | 0.945 (inactive) | 0.35 | -0.19 (inactive) | -0.894 (inactive) | -2.07 | 0.14 | -0.407 | 0.0467 | -3.32 | -3.44 | -2.21 | -1.69 (inactive) | -0.881 | -1.15 | -0.106 (inactive) |
| O=C1c2ccccc2[C@@]2(Cc3ccccc3N(CCN3CCOCC3)C2=O)[C@H](c2ccc(CO)cc2)N1Cc1ccccc1 | 1.04 (inactive) | -0.0479 | 0.884 (inactive) | -0.273 (inactive) | -0.378 (inactive) | 0.646 (inactive) | 0.215 | 0.0706 (inactive) | -0.582 (inactive) | -0.606 | 0.668 | -0.238 | 0.402 | 0.0855 | 0.66 | 0.761 | 0.734 (inactive) | -0.605 | -0.253 | -0.273 (inactive) |
